# In the supplement of paper PMC3334620:
# Whole data set: some 33,000 sequences, median “E-score (-0.5 to 0.5)” near -0.016, cut for the highest 2% near 0.32. Many of the other results were omitted from the sample, so the highest values are more common in it than they were.
# Biological target: T1, Stp1 (UniProt B3LFK1)
# T1 sequence: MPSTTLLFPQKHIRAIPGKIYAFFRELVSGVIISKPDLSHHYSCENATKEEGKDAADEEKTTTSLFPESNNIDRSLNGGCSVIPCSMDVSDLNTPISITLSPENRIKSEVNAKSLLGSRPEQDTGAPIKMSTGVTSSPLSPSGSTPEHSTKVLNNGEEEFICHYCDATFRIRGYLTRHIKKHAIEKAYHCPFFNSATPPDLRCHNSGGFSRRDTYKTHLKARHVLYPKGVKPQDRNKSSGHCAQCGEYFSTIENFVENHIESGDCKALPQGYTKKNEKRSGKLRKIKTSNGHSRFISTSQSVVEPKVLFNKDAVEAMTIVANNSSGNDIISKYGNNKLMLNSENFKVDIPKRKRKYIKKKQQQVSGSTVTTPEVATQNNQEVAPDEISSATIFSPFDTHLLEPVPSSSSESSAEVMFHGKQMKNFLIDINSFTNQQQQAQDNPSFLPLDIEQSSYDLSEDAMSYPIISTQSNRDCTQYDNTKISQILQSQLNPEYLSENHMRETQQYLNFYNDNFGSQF
# Experiment: PBM E-score (8-mer binding enrichment) (E-score (-0.5 to 0.5)); higher = stronger / more preferred TF binding
# Conditions: protein concentration: 200 nM; construct: GST-full length
# How it was run: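 For each ungapped eight-base word taken together with its reverse complement, the Universal PBM Analysis Suite assigned an E-score. Binding data came from GST-tagged yeast transcription factors, applied at about 100-200 nM, on universal all-10-mer Agilent arrays made double-stranded by primer extension. Fluorescent anti-GST marked bound protein, and scans were normalised with masliner.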
row,Sequence,PBM E-score
1,ACGGCTAG,0.235
2,AGGCTAAG,-0.0187
3,AAGTGCCG,0.453
4,AAGCCGGG,-0.211
5,TATCAATA,0.0831
6,CCCTAAAC,-0.193
7,ACCGCTTA,-0.238
8,CGGCGAAA,0.354
9,CCTGCGAC,-0.287
10,CGCCTCGA,0.205
11,AGAGCCGG,-0.0632
12,ATGCGGCG,0.485
13,AAGGCACC,0.402
14,CGGCACGA,0.459
15,ATCTTAAA,-0.0445
16,GCAGCGGA,-0.0607
17,GTTGGGCA,0.0977
18,CGCCGCCC,0.346
19,AGGCAAAC,0.118
20,AGGCATCC,-0.0829
21,GATGTGCC,0.185
22,GGAGCCAC,-0.246
23,CCTGGACA,-0.187
24,AACGGCGA,0.452
25,GGTGGCTA,0.0168

row,Sequence,PBM E-score
1,CGGCATCA,0.438
2,CACCTTTA,-0.0604
3,GCCGCGCA,0.476
4,AAGAGTAC,-0.0411
5,AATAGTAA,0.0925
6,CGCGGGCA,0.175
7,CCGTTCCA,0.243
8,GCTGTTGA,0.169
9,AGGCGCCT,0.383
10,CTTATAGC,-0.0511
11,AAAGGCTT,-0.0867
12,ACCGTCTA,-0.0765
13,AGCCTTTC,-0.0105
14,ATGCCTCG,0.412
15,GCCGTAGC,0.444
16,CAATCCAA,0.0601
17,CCCCCGCG,-0.0598
18,AACGCTCT,-0.216
19,CCCTGGTC,-0.41
20,CGGCCGTA,0.37
21,GAGGCGCA,0.338
22,CGGCATTA,0.436
23,CAAGCGCG,0.124
24,ATCTACAC,0.0776
25,ATTCTCAC,0.0144

row,Sequence,PBM E-score
1,CAAACGGA,0.236
2,CTTGATGA,0.1
3,ATGAGTAC,0.0493
4,AAGCGGCA,0.455
5,AGGCATCA,0.215
6,CCCGTGGC,0.046
7,GAGGGTAC,-0.22
8,GACTGCTC,-0.287
9,CCGCGCGA,0.314
10,AAGACCGA,-0.107
11,AGAAAGGC,0.206
12,ACCGCCCC,-0.144
13,ACCGCGTA,0.051
14,CAAGGCAC,0.356
15,ACTCCCAG,-0.264
16,GCCGAGGC,0.357
17,GACGTGCC,0.238
18,AATGCCGC,0.465
19,CACGTGCG,0.272
20,GGGCAGCA,-0.122
21,ACATGGCC,0.147
22,CGGCGCGC,0.475
23,GCGGCTAA,0.304
24,CTGCCAGC,-0.204
25,GACGCGGA,0.136

row,Sequence,PBM E-score
1,AACGGGGG,-0.316
2,CCGCACCG,0.288
3,AGGAGGCG,0.201
4,CTAGCCGA,-0.0941
5,GCGGTCCC,-0.16
6,CAATAACC,0.0421
7,CGATAATC,-0.128
8,AAGGAGAA,-0.131
9,CCGGCATC,-0.0881
10,ACCGGCGA,0.134
11,GCTACTGA,-0.0112
12,CAACGCCC,0.0959
13,CCGGCAGG,-0.17
14,AGCCTGCG,-0.245
15,TAATAGCA,-0.0461
16,CGGTTATC,-0.0601
17,CACTGCCA,0.0847
18,GGACTGCA,-0.229
19,CCGTATCC,0.316
20,AAACCGGG,-0.195
21,ATACGCCC,-0.157
22,AGGGGGGG,-0.287
23,CGACTCGA,-0.115
24,ACGAGGCC,0.016
25,CATCGCCA,0.0899

row,Sequence,PBM E-score
1,ATCCTAGC,-0.102
2,CCTCGGGA,-0.121
3,GAGCCGCC,0.319
4,AGCCGAAC,-0.0533
5,CAGCGCCC,0.188
6,CGGCTTAC,0.104
7,AATATAAT,0.0522
8,GGCGCCTA,0.362
9,GGGCGATA,-0.147
10,TGCACTAA,0.109
11,AAGGCCGG,0.128
12,ACGCGGTC,-0.0102
13,ACGTGCCC,0.18
14,ACAGTGCG,-0.022
15,ATGAGGCC,0.0892
16,CCGCCCTA,-0.041
17,GCACGGGC,0.19
18,ACCACGGC,0.327
19,GAATCGGC,0.268
20,AGGCGTCC,-0.0371
21,ACTTTGTC,0.0794
22,ACTATCTG,-0.183
23,ATGAGGTG,-0.0679
24,CTAGAGAA,0.23
25,AGGCTGTA,0.0388

row,Sequence,PBM E-score
1,GGGCACAC,-0.098
2,GGGCCGTA,0.369
3,AGTACGGC,0.436
4,AGGGAGTG,-0.0747
5,CCACGGAG,0.159
6,CCACGCGG,0.18
7,CCTCCTCG,-0.21
8,AAAAGCCC,-0.145
9,AAGCACGG,0.295
10,CAGCGCCG,0.446
11,GCATGGCA,0.375
12,AAATGCCC,-0.108
13,CCCGTCCA,-0.00501
14,TGGGGCAA,-0.00868
15,CGCGGTAG,0.0224
16,GGGTTCCA,-0.286
17,GCCTACAC,-0.0439
18,CAGGCACA,-0.259
19,AATACGGC,0.453
20,CCTAACAG,0.121
21,CCGCGGTC,-0.0134
22,ACGGCTCG,0.444
23,GTCACGGA,-0.0129
24,CAAAACGC,0.322
25,ATTGTGCC,0.322

row,Sequence,PBM E-score
1,AGGCGTTC,0.0316
2,CCCCCTGC,-0.346
3,AGGCGGCC,0.147
4,AATCCTTC,-0.128
5,AGGCGCGA,0.392
6,GGCCGCCC,-0.0498
7,CAGCTAAG,-0.153
8,AACTGTCA,-0.0285
9,GTGCTGCA,0.0505
10,AATGCGGG,0.174
11,GCCGCTCA,0.381
12,GGCGGCAA,0.286
13,ACACGCCA,0.0386
14,AAGGGCGC,0.354
15,AACGCCTA,0.0856
16,AGCGCGGC,0.402
17,ACTGGCTC,-0.267
18,CTTATTGC,0.0179
19,GGGCATCA,0.104
20,GGACTCTA,-0.344
21,ATAGCCGC,0.298
22,CCCACGGA,0.00496
23,GCCTCGAC,0.0115
24,CTCGACGA,-0.13
